Measurements taken from PubChem BioAssay (NCI).
The panel holds about 83,000 compounds, 20% with a hit somewhere; the sample as a whole holds those more often.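 In brief: 96-well plates, 48 h treatment, single concentration, percent growth endpoint.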 A number with no mark means an inactive call. Activity calls are given as the source filed them. How the source made its calls: active means growth percent below 10; inactive means the rest.

test system: NCI-H23 lung; test: NCI-60 one-dose screen, 48 h (100 = growth as untreated, 0 = no growth, -100 = all killed); settings: 10 µM unless noted

**Q.** How did the growth turn out when Nc1[nH]n2cc(-c3ccc(F)cc3)nc2c1N=Nc1ccc(S(N)(=O)=O)cc1 was run?
**A.** 80.9%

**Q.** Which growth does the source give for O=C(Nc1ncccc1OCc1ccccc1)NC1CCCCCC1 here?
**A.** 89.8%

**Q.** How did the growth turn out when CCNc1nc(O)c(/C=C2\C=Nc3ncccc32)s1 was run?
**A.** -7.87% (active)

**Q.** Which growth does the source give for Cn1cc(-c2nn3cc(-c4cccs4)nc3s2)c2cc(F)ccc21 here?
**A.** 58%

**Q.** Cc1ccc(-c2nc(/C=C3/C(=O)Nc4ccc(F)cc43)c3ccccn23)cc1 was tested. Which growth did it give?
**A.** 77.1%

**Q.** With O=[N+]([O-])c1ccc(-c2cn3nc(-c4c[nH]c5ccccc45)sc3n2)cc1 as the molecule, how does the growth read?
**A.** 88.1%

**Q.** How did the growth turn out when O=C(CI)NC(=O)NC(=O)NCc1ccccc1 was run?
**A.** 32.6%

**Q.** Which growth does the source give for O=C(Nc1cc(Cl)ccc1O)c1cccc(Nc2ccnc(C(F)(F)F)c2)c1 here?
**A.** 11.6%

**Q.** For N#Cc1c(Nc2ccc(N3CCOCC3)cc2)nc(SCC(=O)c2ccc(Br)cc2)nc1-c1ccccc1, which growth is on record?
**A.** 98%

**Q.** COc1cc(OC)c(/C=C/C(=O)c2c(O)cc(OC)c(C3CCN(C)CC3)c2OC)c(OC)c1 was tested. Which growth did it give?
**A.** -58.8% (active)

**Q.** CCS/C(Nc1ccccc1)=C(\C#N)C(=O)Nc1ccc(OC)cc1 was tested. Which growth did it give?
**A.** 48.3%

**Q.** Which growth does the source give for C=CN(C(=O)N1CCN(c2cc3c(cc2F)c(=O)c(C(=O)O)cn3C2CC2)CC1)c1nc(-c2ccc(OC)cc2)cs1 here?
**A.** 12.7%

**Q.** For O=C(Nc1ccccc1[N+](=O)[O-])c1ccc(Cl)c(Cl)c1, which growth is on record?
**A.** 86.6%

**Q.** CCn1cc(CNc2ccc(C(=O)Nc3cc4cc(OC)c(OC)cc4c(C)n3)cc2)cn1 was tested. Which growth did it give?
**A.** 43.3%

**Q.** How did the growth turn out when COc1ccc2c(c1)c(-c1nc(-c3c[nH]c4ncccc34)cs1)cn2CCCN1CCOCC1 was run?
**A.** 56.6%

**Q.** Which growth does the source give for C[n+]1ccc(CCc2c[nH]c3ccccc23)cc1 here?
**A.** 102%

**Q.** CC(C)CCN(CCC(C)C)CC(O)c1cc2c(c3ccccc13)CCCC2 (stereo not given) was tested. Which growth did it give?
**A.** 56.6%

**Q.** For CO[C@H]1CC(=O)n2c3ccccc3c3c4c(c5c6ccccc6n1c5c32)C(=O)NC4=O, which growth is on record?
**A.** 63.3%

**Q.** COc1ccc(C2=CN3CC=CC3CC2=O)cc1 (stereo not given) was tested. Which growth did it give?
**A.** 97.8%

**Q.** Which growth does the source give for COc1cccc(/C=C/C(=O)c2cc3c(N)c(C(=O)Nc4cccc5ccccc45)sc3nc2C)c1 here?
**A.** 28.4%

**Q.** For Cc1ccc(CNc2ccc3nc(CCC(C)C)[nH]c3c2)cc1, which growth is on record?
**A.** 94.2%

**Q.** How did the growth turn out when COc1ccc(/C(C)=C(/c2ccc(OCCCN(C)C)cc2)c2ccc(OC(=O)c3ccccc3)cc2)cc1 was run?
**A.** 82.2%

**Q.** Which growth does the source give for COC(=O)CC[C@@H]1O[C@@H](c2ccc(F)cc2)[C@@H](O)[C@H]1O here?
**A.** 103%

**Q.** O=C1/C=C/[C@@H](O)[C@@H]2C[C@@H](O)C[C@H]2/C=C/CCC[C@H](CCO)O1 was tested. Which growth did it give?
**A.** 10.2%

**Q.** COc1cccc(-c2cc(-c3cccc(Cl)c3)c(C#N)c(=O)[nH]2)c1 was tested. Which growth did it give?
**A.** 86.7%

**Q.** How did the growth turn out when COc1ccc(CNc2c3ccccc3nc3ccccc23)c(OC)c1 was run?
**A.** 34.9%

**Q.** For CCN(CC)c1ccc(CNc2cc(C)nc3ccccc23)cc1, which growth is on record?
**A.** 26.9%

**Q.** Which growth does the source give for O=C1Nc2ccccc2/C1=C\c1c[nH]c2ccc(Br)cc12 here?
**A.** 77.4%

**Q.** O=C(CCCCCNC(=O)c1cc(=O)c(O)co1)Nc1ccccc1 was tested. Which growth did it give?
**A.** 99.1%

**Q.** How did the growth turn out when CCOc1ccc(-n2nc(C(=O)NCc3ccccc3OC)nc2-c2cc(OC)c(OC)c(OC)c2)cc1 was run?
**A.** 60.7%

**Q.** For COc1ccc(-c2nc(/C=C3\C(=O)N(C)c4ccccc43)c3ccccn23)cc1, which growth is on record?
**A.** 76.2%

**Q.** Which growth does the source give for FC(F)(F)Oc1cccc(-c2cnc3ccc(-c4ccncc4)nn23)c1 here?
**A.** 15.6%

**Q.** For CCN1C(=O)N(CC)C2C1NN=c1s/c(=C3\C(=O)N(CC(C)C)c4ccccc43)c(=O)n12 (stereo not given), which growth is on record?
**A.** 31.1%

**Q.** Which growth does the source give for COc1cc(OC)c(C(=O)C(CN(C)C)CN(C)C)cc1OC here?
**A.** 96.5%

**Q.** How did the growth turn out when Cc1ccc(/C=C/C(=O)c2ccc(-n3cc(CN4CCN(c5cc6c(cc5F)c(=O)c(C(=O)O)cn6C5CC5)CC4)nn3)cc2)cc1 was run?
**A.** 81.5%

**Q.** With NC1(CO)COC(c2ccccc2)OC1 (stereo not given) as the molecule, how does the growth read?
**A.** 109%

**Q.** For COc1cc(C2C(C(=O)OCc3ccccc3)=C(C)NC(C)=C2C(=O)OCc2ccccc2)cc(OC)c1OC, which growth is on record?
**A.** 29.3%

**Q.** How did the growth turn out when CC1=C(CCC(C)NCc2ccc(OCCCN3CCCCC3)cc2)C(C)(C)CCC1 (stereo not given) was run?
**A.** -42.9% (active)

**Q.** How did the growth turn out when N#C/C(=C\c1ccc([N+](=O)[O-])cc1)n1nnc2cc(F)c(F)cc21 was run?
**A.** 34.6%

**Q.** With CS(=O)(=O)c1ccc(NC(=O)c2ccccc2)nc1 as the molecule, how does the growth read?
**A.** 108%

test system: NCI-H226 lung; test: as above; settings: 10 µM unless noted

**Q.** Which growth does the source give for Nc1[nH]n2cc(-c3ccc(F)cc3)nc2c1N=Nc1ccc(S(N)(=O)=O)cc1 here?
**A.** 88.4%

**Q.** Which growth does the source give for O=C(Nc1ncccc1OCc1ccccc1)NC1CCCCCC1 here?
**A.** 73.8%

**Q.** For CCNc1nc(O)c(/C=C2\C=Nc3ncccc32)s1, which growth is on record?
**A.** 10.8%

**Q.** With Cn1cc(-c2nn3cc(-c4cccs4)nc3s2)c2cc(F)ccc21 as the molecule, how does the growth read?
**A.** 67%

**Q.** With Cc1ccc(-c2nc(/C=C3/C(=O)Nc4ccc(F)cc43)c3ccccn23)cc1 as the molecule, how does the growth read?
**A.** 95.2%

**Q.** Which growth does the source give for O=[N+]([O-])c1ccc(-c2cn3nc(-c4c[nH]c5ccccc45)sc3n2)cc1 here?
**A.** 90.8%

**Q.** For O=C(CI)NC(=O)NC(=O)NCc1ccccc1, which growth is on record?
**A.** -43.6% (active)

**Q.** With O=C(Nc1cc(Cl)ccc1O)c1cccc(Nc2ccnc(C(F)(F)F)c2)c1 as the molecule, how does the growth read?
**A.** 54.2%

**Q.** With N#Cc1c(Nc2ccc(N3CCOCC3)cc2)nc(SCC(=O)c2ccc(Br)cc2)nc1-c1ccccc1 as the molecule, how does the growth read?
**A.** 108%

**Q.** How did the growth turn out when COc1cc(OC)c(/C=C/C(=O)c2c(O)cc(OC)c(C3CCN(C)CC3)c2OC)c(OC)c1 was run?
**A.** -47.7% (active)

**Q.** For CCS/C(Nc1ccccc1)=C(\C#N)C(=O)Nc1ccc(OC)cc1, which growth is on record?
**A.** 57.9%

**Q.** How did the growth turn out when C=CN(C(=O)N1CCN(c2cc3c(cc2F)c(=O)c(C(=O)O)cn3C2CC2)CC1)c1nc(-c2ccc(OC)cc2)cs1 was run?
**A.** 37.8%

**Q.** Which growth does the source give for O=C(Nc1ccccc1[N+](=O)[O-])c1ccc(Cl)c(Cl)c1 here?
**A.** 79.9%

**Q.** CCn1cc(CNc2ccc(C(=O)Nc3cc4cc(OC)c(OC)cc4c(C)n3)cc2)cn1 was tested. Which growth did it give?
**A.** 48.7%

**Q.** Which growth does the source give for COc1ccc2c(c1)c(-c1nc(-c3c[nH]c4ncccc34)cs1)cn2CCCN1CCOCC1 here?
**A.** 45.4%

**Q.** With C[n+]1ccc(CCc2c[nH]c3ccccc23)cc1 as the molecule, how does the growth read?
**A.** 109%

**Q.** For CC(C)CCN(CCC(C)C)CC(O)c1cc2c(c3ccccc13)CCCC2 (stereo not given), which growth is on record?
**A.** 70.2%

**Q.** Which growth does the source give for CO[C@H]1CC(=O)n2c3ccccc3c3c4c(c5c6ccccc6n1c5c32)C(=O)NC4=O here?
**A.** 52.1%

**Q.** How did the growth turn out when COc1ccc(C2=CN3CC=CC3CC2=O)cc1 (stereo not given) was run?
**A.** 98%

**Q.** Which growth does the source give for COc1cccc(/C=C/C(=O)c2cc3c(N)c(C(=O)Nc4cccc5ccccc45)sc3nc2C)c1 here?
**A.** 36.4%

**Q.** With Cc1ccc(CNc2ccc3nc(CCC(C)C)[nH]c3c2)cc1 as the molecule, how does the growth read?
**A.** 89.8%

**Q.** For COc1ccc(/C(C)=C(/c2ccc(OCCCN(C)C)cc2)c2ccc(OC(=O)c3ccccc3)cc2)cc1, which growth is on record?
**A.** 102%

**Q.** For COC(=O)CC[C@@H]1O[C@@H](c2ccc(F)cc2)[C@@H](O)[C@H]1O, which growth is on record?
**A.** 101%

**Q.** How did the growth turn out when O=C1/C=C/[C@@H](O)[C@@H]2C[C@@H](O)C[C@H]2/C=C/CCC[C@H](CCO)O1 was run?
**A.** -38.9% (active)

**Q.** With COc1cccc(-c2cc(-c3cccc(Cl)c3)c(C#N)c(=O)[nH]2)c1 as the molecule, how does the growth read?
**A.** 91.4%

**Q.** With COc1ccc(CNc2c3ccccc3nc3ccccc23)c(OC)c1 as the molecule, how does the growth read?
**A.** 46.3%

**Q.** For CCN(CC)c1ccc(CNc2cc(C)nc3ccccc23)cc1, which growth is on record?
**A.** 56.2%

**Q.** With O=C1Nc2ccccc2/C1=C\c1c[nH]c2ccc(Br)cc12 as the molecule, how does the growth read?
**A.** 34.9%

**Q.** How did the growth turn out when O=C(CCCCCNC(=O)c1cc(=O)c(O)co1)Nc1ccccc1 was run?
**A.** 105%

**Q.** With CCOc1ccc(-n2nc(C(=O)NCc3ccccc3OC)nc2-c2cc(OC)c(OC)c(OC)c2)cc1 as the molecule, how does the growth read?
**A.** 62.5%

**Q.** With COc1ccc(-c2nc(/C=C3\C(=O)N(C)c4ccccc43)c3ccccn23)cc1 as the molecule, how does the growth read?
**A.** 63.8%

**Q.** For FC(F)(F)Oc1cccc(-c2cnc3ccc(-c4ccncc4)nn23)c1, which growth is on record?
**A.** 33.5%

**Q.** CCN1C(=O)N(CC)C2C1NN=c1s/c(=C3\C(=O)N(CC(C)C)c4ccccc43)c(=O)n12 (stereo not given) was tested. Which growth did it give?
**A.** 61.5%

**Q.** COc1cc(OC)c(C(=O)C(CN(C)C)CN(C)C)cc1OC was tested. Which growth did it give?
**A.** 108%

**Q.** With Cc1ccc(/C=C/C(=O)c2ccc(-n3cc(CN4CCN(c5cc6c(cc5F)c(=O)c(C(=O)O)cn6C5CC5)CC4)nn3)cc2)cc1 as the molecule, how does the growth read?
**A.** 84.6%

**Q.** With NC1(CO)COC(c2ccccc2)OC1 (stereo not given) as the molecule, how does the growth read?
**A.** 103%

**Q.** Which growth does the source give for COc1cc(C2C(C(=O)OCc3ccccc3)=C(C)NC(C)=C2C(=O)OCc2ccccc2)cc(OC)c1OC here?
**A.** 32.2%

**Q.** CC1=C(CCC(C)NCc2ccc(OCCCN3CCCCC3)cc2)C(C)(C)CCC1 (stereo not given) was tested. Which growth did it give?
**A.** -32.7% (active)

**Q.** Which growth does the source give for N#C/C(=C\c1ccc([N+](=O)[O-])cc1)n1nnc2cc(F)c(F)cc21 here?
**A.** -1.27% (active)

**Q.** With CS(=O)(=O)c1ccc(NC(=O)c2ccccc2)nc1 as the molecule, how does the growth read?
**A.** 103%
